We go through nine compounds from PubChem BioAssay (NCI).

Among the test systems are DU-145 prostate; K-562 leukemia; MALME-3M melanoma; MDA-MB-231 breast; RXF 393 renal; SF-268 CNS; SF-295 CNS; SF-539 CNS; UACC-257 melanoma; M14 melanoma; HCT-15 colon; HT29 colon; SNB-75 CNS; PC-3 prostate; SK-MEL-5 melanoma; UACC-62 melanoma; LOX IMVI melanoma; SK-MEL-28 melanoma; SNB-19 CNS; U251 CNS.
Common to all, as to experiment: NCI-60 one-dose screen, 48 h (100 = growth as untreated, 0 = no growth, -100 = all killed)
Holding throughout (conditions): 10 µM unless noted

The panel holds about 83,000 compounds, 20% with a hit somewhere; the sample as a whole holds those more often.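 Cell lines were cultured in 96-well plates, exposed to a single compound concentration, and assessed for percent growth 48 hours later.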 A number with no mark means an inactive call. Active and inactive are the calls of the source. Rule for the calls: active = growth percent below 10; inactive = the rest.

Consider `COCCCN=C(N)c1ccc(NC(=O)c2ccc(C(=O)Nc3ccc(C(N)=NCCCOC)cc3)cc2)cc1`, for which the growth with DU-145 prostate is 148%; with K-562 leukemia, 66.8%; with MALME-3M melanoma, 75.5%; in the test with MDA-MB-231 breast, 112%; with RXF 393 renal, 142%; with SF-268 CNS, 103%. Moreover, the growth is 93.7% in the test with SF-295 CNS; 98.5% in the test on SF-539 CNS; 121% in the test with UACC-257 melanoma; 80.3% with M14 melanoma; 118% in the test on HCT-15 colon; 110% in the test on HT29 colon. In addition, the growth is 86.4% in the test on SNB-75 CNS; 125% in the test on PC-3 prostate; 78.3% with SK-MEL-5 melanoma; 91% in the test on UACC-62 melanoma; 120% in the test on LOX IMVI melanoma; 226% in the test with SK-MEL-28 melanoma.

As to `COc1cccc(-c2nc3sccn3c2-c2ccnc(NCCCNS(=O)(=O)c3ccccc3)c2)c1`, the growth was 42.2% in the test on DU-145 prostate; 13.9% with K-562 leukemia; 50.8% with MALME-3M melanoma; 58.8% in the test with MDA-MB-231 breast; 63.7% in the test with RXF 393 renal; 49.9% in the test with SF-268 CNS. Further, the growth in the test on SF-295 CNS was 28.6%; with SF-539 CNS it was 73.1%; in the test on UACC-257 melanoma, 50.9%; in the test with M14 melanoma, 38%; in the test with HCT-15 colon, 27.6%; in the test on HT29 colon, 41.6%. Besides, the growth in the test on SNB-19 CNS is 68.7%; in the test on U251 CNS, 65.4%; in the test on PC-3 prostate, 15.9%; with SK-MEL-5 melanoma, -29.8% (active); with UACC-62 melanoma it was -27.7% (active); in the test on LOX IMVI melanoma, 35.1%. In addition, the growth in the test on SK-MEL-28 melanoma was 66.8%.

On to `Cc1cc(=O)oc2cc(Oc3nc(-c4ccc(Cl)cc4)cn4c(-c5ccc(Cl)cc5)cnc34)ccc12`, for which the growth was 69.6% with DU-145 prostate; 85.1% in the test with K-562 leukemia; 43.6% in the test with MALME-3M melanoma; 73.3% in the test on MDA-MB-231 breast; 70.5% in the test on RXF 393 renal; 95.9% with SF-268 CNS. The growth is 120% with SF-295 CNS; 91.8% in the test with SF-539 CNS; 88.3% with UACC-257 melanoma; 64.2% in the test with M14 melanoma; 63.8% with HCT-15 colon; 47.7% in the test with HT29 colon. The growth was 91.6% in the test on SNB-75 CNS; 87.9% with PC-3 prostate; 84.4% with SK-MEL-5 melanoma; 99.3% in the test on UACC-62 melanoma; 84.4% in the test on LOX IMVI melanoma; 38.3% in the test with SK-MEL-28 melanoma.

As to `CC#CC#Cc1cccc(=O)o1`, the growth with DU-145 prostate was 100%; with K-562 leukemia it was 73.8%; with MALME-3M melanoma, 78.9%; in the test with MDA-MB-231 breast it was 45%; with RXF 393 renal, 47.3%; in the test on SF-268 CNS it was 50.4%. In addition, the growth was 96.1% in the test with SF-295 CNS; 76.4% in the test on SF-539 CNS; 72.6% in the test on UACC-257 melanoma; 74.9% in the test on M14 melanoma; 36.1% in the test with HCT-15 colon; 45.3% in the test on HT29 colon. Moreover, the growth with SNB-75 CNS was 82.4%; in the test on U251 CNS, 75.1%; in the test on PC-3 prostate, 78.6%; with SK-MEL-5 melanoma, 70.3%; in the test with UACC-62 melanoma, 40.8%; in the test on LOX IMVI melanoma it was 61.5%. In addition, the growth with SK-MEL-28 melanoma was 23.9%.

On to `Cc1cc(Cl)ccc1Nc1nc(C(F)(F)F)ccc1C(=O)N/N=C/c1ccc(F)cc1`, for which the growth was 35.2% in the test on DU-145 prostate; 5.33% (active) in the test on K-562 leukemia; 6.12% (active) in the test with MALME-3M melanoma; -9.74% (active) in the test with MDA-MB-231 breast; 17.8% in the test on RXF 393 renal; 19.6% in the test on SF-268 CNS. Also, the growth in the test on SF-295 CNS is 17.4%; with SF-539 CNS, 24.6%; with UACC-257 melanoma it was 8.52% (active); in the test with M14 melanoma it was 2.84% (active); in the test on HCT-15 colon, 6.36% (active); with HT29 colon it was 4.55% (active). Further, the growth in the test on SNB-75 CNS was 42%; in the test on U251 CNS it was 3.86% (active); in the test with SK-MEL-5 melanoma, 5.06% (active); in the test with UACC-62 melanoma it was 15.4%; in the test with LOX IMVI melanoma, 0.251% (active); with SK-MEL-28 melanoma, 34.1%.

As for `CCN(CC)CC#CCOC(=O)[C@]1(C)CCC[C@@]2(C)[C@H]1CC(C=O)=C1C=C(C(C)C)CC[C@@H]12`, the growth in the test with DU-145 prostate is 90.1%; in the test on K-562 leukemia, 20.7%; in the test with MALME-3M melanoma, 82.3%; in the test on MDA-MB-231 breast, 76%; in the test with RXF 393 renal, 61.2%; in the test on SF-268 CNS, 75.8%. Besides, the growth with SF-295 CNS was 71.8%; with SF-539 CNS it was 49.1%; in the test on UACC-257 melanoma, 85.4%; in the test with M14 melanoma it was 56.4%; with HCT-15 colon it was 40.9%; in the test on HT29 colon, 9.02% (active). The growth in the test on SNB-19 CNS was 77.1%; with U251 CNS, 57.2%; in the test on PC-3 prostate it was 45.4%; in the test on SK-MEL-5 melanoma, 42.8%; in the test on UACC-62 melanoma it was 68.9%; in the test on LOX IMVI melanoma, 73.2%. Further, in the test on SK-MEL-28 melanoma, the growth was 87.4%.

With `COc1ccc(C/C(C)=C(\c2ccc(Cl)cc2)c2ccc(OCCN3CCCCCC3)cc2)cc1`, the growth is 106% in the test on DU-145 prostate; 20.7% in the test with K-562 leukemia; 104% in the test on MALME-3M melanoma; 99.9% in the test on MDA-MB-231 breast; 93.1% in the test with RXF 393 renal; 88.4% in the test on SF-268 CNS. For the same compound, the growth with SF-295 CNS was 100%; with SF-539 CNS, 90.8%; in the test on UACC-257 melanoma, 94.7%; with M14 melanoma it was 90.2%; in the test on HCT-15 colon it was 43.1%; in the test on HT29 colon, 15.7%. Also, the growth in the test on SNB-19 CNS was 84.6%; in the test on U251 CNS it was 64.5%; with PC-3 prostate it was 69.2%; with SK-MEL-5 melanoma it was 80%; in the test on UACC-62 melanoma, 93.2%; with LOX IMVI melanoma, 90%. Moreover, the growth in the test with SK-MEL-28 melanoma was 91%.

Regarding `COc1ccc(S(=O)(=O)NCCNc2nccc(-c3c(-c4cccc(N)c4)nc4sccn34)n2)cc1`, the growth was 105% with DU-145 prostate; 88.9% in the test on K-562 leukemia; 101% with MALME-3M melanoma; 104% in the test on MDA-MB-231 breast; 107% in the test on RXF 393 renal; 99.7% with SF-268 CNS. For the same compound, the growth in the test on SF-295 CNS is 99.2%; in the test with SF-539 CNS it was 110%; with UACC-257 melanoma it was 102%; in the test with M14 melanoma it was 102%; in the test with HCT-15 colon, 101%; in the test on HT29 colon, 93.5%. Further, the growth in the test on SNB-19 CNS is 108%; in the test on U251 CNS, 104%; in the test on PC-3 prostate it was 83.6%; in the test with SK-MEL-5 melanoma, 98%; in the test with UACC-62 melanoma, 100%; with LOX IMVI melanoma it was 98.4%. For the same compound, the growth in the test on SK-MEL-28 melanoma is 117%.

With `Cn1c2ccccc2c2c3c(c4c5ccccc5[nH]c4c21)C(=O)N(N)C3=O`, the growth in the test on DU-145 prostate was 57.4%; in the test with K-562 leukemia it was 49.7%; with MALME-3M melanoma it was 69.2%; with MDA-MB-231 breast, 82.9%; in the test on RXF 393 renal, 67.9%; with SF-268 CNS it was 45.8%. Further, the growth was 27.1% in the test with SF-295 CNS; 20.2% in the test with SF-539 CNS; 76.8% in the test with UACC-257 melanoma; 37.2% in the test with M14 melanoma; 68.2% in the test with HCT-15 colon; 60.3% in the test on HT29 colon. Further, the growth in the test on SNB-75 CNS was 63.9%; with PC-3 prostate, 59.6%; in the test with SK-MEL-5 melanoma it was 31%; in the test on UACC-62 melanoma, 22.6%; in the test on LOX IMVI melanoma, 23.4%; with SK-MEL-28 melanoma it was 66.5%.
